Results: PubChem BioAssay (EPA / NIEHS)
Calls of active or inactive are those of the source. Rule for the calls: active = hit-call score of the fitted dose curve at least 0.9, where 1 is the maximum; inactive = score below 0.9.

What was measured:
[1] = ATG_CRE_CIS: Attagene CIS-FACTORIAL HepG2 Assay for human cAMP Responsive Element (CRE) binding protein 3 (AID 2282926); conditions: HepG2 CRE cis-reporter, Attagene multiplexed mRNA; actives raise or lower the signal
How it was run: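 Multiplexed transcription-unit reporters transfected into HepG2; 24 h dosing; RT-PCR/capillary electrophoresis fluorescence read-out; bidirectional fit vs DMSO.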

[2] = target: CCAAT/enhancer-binding protein beta (Homo sapiens) (UniProt P17676); experiment: ATG_C_EBP_CIS: Attagene CIS-FACTORIAL HepG2 Assay for human CCAAT/Enhancer Binding Protein (C/EBP) beta (AID 2282927); conditions: HepG2 Attagene cis-factorial transcription factor reporter; actives raise or lower the signal
How it was run: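 RT-PCR/capillary electrophoresis fluorescence of reporter mRNA, 24 h post-dose, in HepG2 cells carrying transfected cis-promoter reporter units. Bidirectional curve fitting against DMSO baseline captures gain or loss of signal.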

[3] = ATG_CMV_CIS: Attagene CIS-FACTORIAL HepG2 Assay for human CMV (Internal Marker) (AID 2282928); conditions: HepG2 CMV promoter reporter, transcription factor profiling; actives raise or lower the signal;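 note: endpoint acts as a background internal control marker rather than a target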
How it was run: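 HepG2 cells transiently transfected with multiple cis-regulated reporter units; 24 h compound exposure. Reporter mRNA quantified by RT-PCR, 6-FAM primer-extension labeling, HpaI digestion and capillary electrophoresis; bidirectional fitting against DMSO baseline.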

[4] = target: Aryl hydrocarbon receptor (Homo sapiens) (UniProt P35869); experiment: ATG_Ahr_CIS: Attagene CIS-FACTORIAL HepG2 Assay for human Aryl Hydrocarbon Receptor (Ahr) (AID 2282930); conditions: HepG2 AhR cis-factorial reporter transcription; actives raise or lower the signal
How it was run: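 HepG2 cells transiently transfected with cis-element-driven multiplexed reporter transcription units; endogenous transcription factor activity measured as reporter mRNA 24 h after dosing. RT-PCR, 6-FAM labelling, HpaI digestion, capillary electrophoresis; bidirectional fitting versus DMSO baseline.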

[5] = ATG_AP_1_CIS: Attagene CIS-FACTORIAL HepG2 Assay for human Activator Protein 1 (AP-1) (AID 2282931); conditions: HepG2 Attagene cis-factorial AP-1 reporter mRNA; actives raise or lower the signal
How it was run: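 Endogenous transcription-factor activity in human HepG2 liver cells is read through a cis-promoter reporter transcript, sampled 24 h after dosing. Detection uses RT-PCR with capillary electrophoresis; values come from bidirectional fitting relative to DMSO.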

[6] = ATG_AP_2_CIS: Attagene CIS-FACTORIAL HepG2 Assay for human Activator Protein 2 (AP-2) (AID 2282932); conditions: HepG2 AP-2 cis-reporter, Attagene transcription factor profiling; actives raise or lower the signal
How it was run: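 HepG2 cells were transiently transfected with multiple cis-promoter reporter transcription units and dosed for 24 h. Reporter mRNA was measured by RT-PCR with capillary electrophoresis fluorescence; bidirectional fits relative to DMSO baseline.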

[7] = ATG_BRE_CIS: Attagene CIS-FACTORIAL HepG2 Assay for human Bone Morphogenetic Protein (BMP) Response Element (BRE) (AID 2282933); conditions: HepG2 BMP response element reporter, Attagene transcription factor profiling; actives raise or lower the signal
How it was run: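 A HepG2 multiplex reporter system measured inducible reporter mRNA 24 h post-dosing. Detection: RT-PCR, 6-FAM primer extension, HpaI digestion, capillary electrophoresis. Activity fitted bidirectionally relative to DMSO.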

[8] = target: Retinoic acid receptor alpha (Homo sapiens) (UniProt P10276); experiment: ATG_DR5_RAR_CIS: Attagene CIS-FACTORIAL HepG2 Assay for human Retinoic Acid Receptor Alpha (RARE), DR5 submotif (AID 2282934); conditions: HepG2 Attagene cis-factorial RARE DR5 reporter, mRNA; actives raise or lower the signal
How it was run: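 HepG2 cells transiently transfected with multiplexed reporter units under cis (DR5 RARE) promoters, so endogenous transcription factor activity is measured. After 24 h compound exposure, reporter mRNA is quantified by RT-PCR with fluorescent labelling and capillary electrophoresis; bidirectional fitting versus DMSO.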

[9] = target: Transcription factor E2F1 (Homo sapiens) (UniProt Q01094); experiment: ATG_E2F_CIS: Attagene CIS-FACTORIAL HepG2 Assay for human E2F Transcription Factor 1 (AID 2282935); conditions: HepG2 Attagene cis-reporter, E2F reporter RNA transcripts; actives raise or lower the signal
How it was run: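 HepG2 cells transiently transfected with multiplexed cis-element reporter units, dosed for 24 h. Reporter mRNA measured by RT-PCR, 6-FAM primer-extension labeling, HpaI digestion and capillary electrophoresis; bidirectional fit versus DMSO baseline.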

[10] = ATG_E_Box_CIS: Attagene CIS-FACTORIAL HepG2 Assay for human Enhancer Box (E-box) (AID 2282936); conditions: HepG2 E-box cis-reporter transcription, actives raise or lower the signal
How it was run: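 HepG2 cells transiently transfected with multiplexed cis-element reporter units sensing endogenous transcription factor activity; 24 h compound exposure. Reporter mRNA measured by RT-PCR, 6-FAM primer extension, HpaI digestion and capillary electrophoresis; bidirectional fit versus DMSO.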

[11] = ATG_M_61_CIS: Attagene CIS-FACTORIAL HepG2 Assay for M61 Transcription Factor (Internal Marker) (AID 2282937); conditions: HepG2 Attagene CIS-FACTORIAL M61 internal marker reporter; actives raise or lower the signal
How it was run: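 Cells were transfected with reporter units under cis-regulatory promoters, treated with chemicals for 24 h, then lysed for RNA. Reporter transcripts were quantified by RT-PCR and capillary electrophoresis, and activity was fitted bidirectionally against DMSO.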

[12] = ATG_EGR_CIS: Attagene CIS-FACTORIAL HepG2 Assay for human Early Growth Response 1 (EGR1) (AID 2282938); conditions: HepG2 Attagene CIS-FACTORIAL EGR reporter mRNA; actives raise or lower the signal
How it was run: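 Endogenous TF activity in HepG2 liver cells was gauged through cis-promoter reporter constructs transiently transfected. After 24 h dosing, reporter mRNA was quantified by RT-PCR and capillary electrophoresis, and curves fitted in both directions versus DMSO.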

[13] = ATG_M_19_CIS: Attagene CIS-FACTORIAL HepG2 Assay for M19 Transcription Factor (Internal Marker) (AID 2282939); conditions: HepG2 Attagene CIS-FACTORIAL M19 internal marker reporter; actives raise or lower the signal
How it was run: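 Chemical-treated HepG2 (24 h) with MRTU constructs; reporter transcripts detected by fluorescent RT-PCR fragment analysis on capillary electrophoresis. Internal background marker, DMSO as baseline.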

[14] = ATG_ERE_CIS: Attagene CIS-FACTORIAL HepG2 Assay for Estrogen Response Element (ERE) (AID 2282940); conditions: HepG2 ERE cis-reporter, Attagene RNA transcript; actives raise or lower the signal
How it was run: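 Human liver cells (HepG2) bearing transiently transfected, promoter-regulated reporter units were exposed 24 h. Reporter mRNA induction was detected by capillary electrophoresis of labelled RT-PCR products and fitted bidirectionally to DMSO.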

[15] = ATG_Ets_CIS: Attagene CIS-FACTORIAL HepG2 Assay for human Erythroblast Transformation Specific (ETS) (AID 2282941); conditions: HepG2 ETS cis-reporter transcription, actives raise or lower the signal
How it was run: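 HepG2 cells transiently transfected with cis-promoter reporter transcription units were dosed for 24 h; reporter mRNA was measured by RT-PCR, 6-FAM primer extension, HpaI digestion and capillary electrophoresis, with bidirectional fitting against DMSO baseline.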

[16] = target: Hepatocyte nuclear factor 3-beta (Homo sapiens) (UniProt Q9Y261); experiment: ATG_FoxA2_CIS: Attagene CIS-FACTORIAL HepG2 Assay for human Forkhead box A2 (FOXA2) (AID 2282942); conditions: HepG2 cis-reporter transcription factor activity, 24 h; actives raise or lower the signal
How it was run: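 Endogenous transcription factor activity was read in HepG2 cells carrying transiently transfected cis-promoter reporter units. After 24 h dosing, reporter mRNA was quantified by RT-PCR and capillary electrophoresis, and values fitted bidirectionally versus DMSO.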

[17] = ATG_FoxO_CIS: Attagene CIS-FACTORIAL HepG2 Assay for human Forkhead box O (FoxO) (AID 2282943); conditions: HepG2 Attagene cis-reporter, FoxO element, mRNA; actives raise or lower the signal
How it was run: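 HepG2 cells transiently transfected with cis-promoter-driven multiple reporter transcription units; 24 h after chemical dosing, reporter mRNA quantified by RT-PCR, fluorescent primer extension, HpaI digestion and capillary electrophoresis. Bidirectional fitting versus DMSO baseline.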

[18] = ATG_GATA_CIS: Attagene CIS-FACTORIAL HepG2 Assay for human GATA Binding Protein (AID 2282944); conditions: HepG2 GATA cis-element reporter, Attagene multiplex mRNA; actives raise or lower the signal
How it was run: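 Transfected cis-reporter HepG2 cells were treated with chemicals for 24 hours. Total RNA was then converted to cDNA, amplified with reporter-specific primers and analysed by fluorescent capillary electrophoresis, using DMSO-treated wells as baseline.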

[19] = ATG_GLI_CIS: Attagene CIS-FACTORIAL HepG2 Assay for human Zinc Finger Protein GLI1 (AID 2282945); conditions: HepG2, Attagene cis-factorial reporter mRNA, GLI element; actives raise or lower the signal
How it was run: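 HepG2 cells transiently transfected with cis-promoter multiplexed reporter units report endogenous transcription factor activity. After 24 h chemical exposure, reporter mRNA was quantified by RT-PCR, 6-FAM labelling, HpaI digestion and capillary electrophoresis, with bidirectional fitting against DMSO.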

[20] = ATG_DR4_LXR_CIS: Attagene CIS-FACTORIAL HepG2 Assay for human Liver X Receptor (LXR), DR4 submotif (AID 2282929); conditions: HepG2 Attagene DR4 cis-reporter, mRNA transcription; actives raise or lower the signal
How it was run: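 Cells were transfected with multiple reporter transcription units, exposed to chemicals for 24 hours, then lysed for RNA. Reporter mRNA induction was measured by RT-PCR with capillary electrophoresis detection and fitted in both directions relative to DMSO.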

Aryl hydrocarbon receptor (Homo sapiens), sequence (P35869 whole entry, looked up): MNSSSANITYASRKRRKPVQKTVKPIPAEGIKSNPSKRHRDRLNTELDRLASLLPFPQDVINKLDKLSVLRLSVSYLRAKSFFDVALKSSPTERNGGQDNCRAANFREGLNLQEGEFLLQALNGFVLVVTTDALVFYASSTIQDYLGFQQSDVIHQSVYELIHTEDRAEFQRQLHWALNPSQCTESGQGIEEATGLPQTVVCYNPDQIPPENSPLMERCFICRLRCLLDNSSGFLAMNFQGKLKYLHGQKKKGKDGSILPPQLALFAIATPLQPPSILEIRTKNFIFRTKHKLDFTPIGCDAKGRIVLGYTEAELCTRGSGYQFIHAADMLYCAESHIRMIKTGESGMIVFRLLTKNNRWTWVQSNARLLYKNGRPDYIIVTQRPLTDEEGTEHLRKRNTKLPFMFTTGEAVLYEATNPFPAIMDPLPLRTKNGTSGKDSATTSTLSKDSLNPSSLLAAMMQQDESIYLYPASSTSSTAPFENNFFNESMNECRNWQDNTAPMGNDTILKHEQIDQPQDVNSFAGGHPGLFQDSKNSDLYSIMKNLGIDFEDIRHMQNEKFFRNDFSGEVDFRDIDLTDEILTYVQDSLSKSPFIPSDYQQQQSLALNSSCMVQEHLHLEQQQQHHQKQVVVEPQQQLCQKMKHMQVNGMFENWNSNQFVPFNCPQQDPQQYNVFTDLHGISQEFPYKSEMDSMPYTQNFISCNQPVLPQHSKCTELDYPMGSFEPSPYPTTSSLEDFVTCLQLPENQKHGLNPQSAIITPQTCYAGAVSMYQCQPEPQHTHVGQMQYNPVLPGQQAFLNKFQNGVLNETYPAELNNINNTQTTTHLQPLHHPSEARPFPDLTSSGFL
CCAAT/enhancer-binding protein beta (Homo sapiens), sequence (P17676 whole entry, looked up): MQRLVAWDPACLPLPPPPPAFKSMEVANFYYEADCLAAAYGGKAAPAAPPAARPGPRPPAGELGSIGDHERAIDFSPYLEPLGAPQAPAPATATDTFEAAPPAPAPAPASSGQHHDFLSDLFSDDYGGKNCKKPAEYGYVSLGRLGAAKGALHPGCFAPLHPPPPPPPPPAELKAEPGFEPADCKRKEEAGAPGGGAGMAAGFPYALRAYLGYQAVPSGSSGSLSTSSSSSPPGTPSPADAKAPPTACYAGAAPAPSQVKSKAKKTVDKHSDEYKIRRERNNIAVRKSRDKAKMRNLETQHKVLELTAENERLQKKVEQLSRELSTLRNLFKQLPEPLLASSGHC
Hepatocyte nuclear factor 3-beta (Homo sapiens), sequence (Q9Y261 whole entry, looked up): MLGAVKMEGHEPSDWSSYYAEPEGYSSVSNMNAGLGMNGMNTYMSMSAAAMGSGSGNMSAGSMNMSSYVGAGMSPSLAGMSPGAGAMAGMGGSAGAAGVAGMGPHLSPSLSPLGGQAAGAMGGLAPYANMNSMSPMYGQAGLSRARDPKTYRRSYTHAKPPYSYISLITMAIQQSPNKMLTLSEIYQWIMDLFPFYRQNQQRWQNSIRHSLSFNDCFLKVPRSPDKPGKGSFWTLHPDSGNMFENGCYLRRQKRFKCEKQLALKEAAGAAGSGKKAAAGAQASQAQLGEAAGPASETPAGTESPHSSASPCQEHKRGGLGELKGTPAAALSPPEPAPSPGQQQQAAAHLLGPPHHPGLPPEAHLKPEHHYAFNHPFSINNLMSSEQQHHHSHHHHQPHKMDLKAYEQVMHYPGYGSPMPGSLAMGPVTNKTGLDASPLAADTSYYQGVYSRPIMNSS
Transcription factor E2F1 (Homo sapiens), sequence (Q01094 whole entry, looked up): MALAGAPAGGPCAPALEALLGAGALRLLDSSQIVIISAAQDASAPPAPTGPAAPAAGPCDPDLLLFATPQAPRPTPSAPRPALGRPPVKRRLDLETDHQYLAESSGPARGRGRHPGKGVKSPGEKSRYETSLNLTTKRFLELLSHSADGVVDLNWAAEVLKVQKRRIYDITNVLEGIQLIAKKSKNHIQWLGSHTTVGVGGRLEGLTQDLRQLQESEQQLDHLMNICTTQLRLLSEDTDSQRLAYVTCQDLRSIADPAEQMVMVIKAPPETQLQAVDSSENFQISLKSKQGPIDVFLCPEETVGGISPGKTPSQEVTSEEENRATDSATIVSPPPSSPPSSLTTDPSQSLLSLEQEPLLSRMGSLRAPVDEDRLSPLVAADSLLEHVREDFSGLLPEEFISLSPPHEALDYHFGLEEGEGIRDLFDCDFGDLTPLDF
Retinoic acid receptor alpha (Homo sapiens), sequence (P10276 whole entry, looked up): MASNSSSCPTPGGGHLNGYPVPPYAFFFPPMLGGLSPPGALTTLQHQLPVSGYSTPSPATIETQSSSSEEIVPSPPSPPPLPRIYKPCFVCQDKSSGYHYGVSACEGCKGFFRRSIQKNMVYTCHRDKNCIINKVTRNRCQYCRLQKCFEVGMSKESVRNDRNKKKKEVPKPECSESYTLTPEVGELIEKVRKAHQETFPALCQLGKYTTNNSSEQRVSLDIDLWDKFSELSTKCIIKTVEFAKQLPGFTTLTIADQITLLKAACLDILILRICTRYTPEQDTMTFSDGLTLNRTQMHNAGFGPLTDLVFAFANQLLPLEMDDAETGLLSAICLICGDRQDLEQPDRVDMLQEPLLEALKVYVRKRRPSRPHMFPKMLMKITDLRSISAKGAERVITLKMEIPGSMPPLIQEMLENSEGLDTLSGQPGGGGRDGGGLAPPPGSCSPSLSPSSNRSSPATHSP

Compound: CC=C1CC2C=CC1C2 (stereo unspecified)
- outcome [1]: inactive
- outcome [2]: inactive
- outcome [3]: inactive
- outcome [4]: inactive
- AC50 [5]: 67.1 µM (active)
- outcome [6]: inactive
- outcome [7]: inactive
- outcome [8]: inactive
- outcome [9]: inactive
- outcome [10]: inactive
- outcome [11]: inactive
- outcome [12]: inactive
- outcome [13]: inactive
- outcome [14]: inactive
- outcome [15]: inactive
- outcome [16]: inactive
- outcome [17]: inactive
- outcome [18]: inactive

Compound: C=COCCCC
- outcome [1]: inactive
- outcome [2]: inactive
- outcome [3]: inactive
- outcome [4]: inactive
- outcome [5]: inactive
- outcome [6]: inactive
- outcome [7]: inactive
- outcome [8]: inactive
- outcome [9]: inactive
- outcome [10]: inactive
- outcome [11]: inactive
- outcome [12]: inactive
- outcome [13]: inactive
- outcome [14]: inactive
- outcome [15]: inactive
- outcome [17]: inactive
- outcome [18]: inactive
- outcome [19]: inactive

Compound: O=c1cc(-c2ccccc2)oc2ccccc12
- outcome [1]: inactive
- outcome [2]: inactive
- AC50 [3]: 27.7 µM (active)
- AC50 [4]: 7.62 µM (active)
- outcome [5]: inactive
- AC50 [7]: 133 µM (active)
- outcome [8]: inactive
- outcome [9]: inactive
- outcome [10]: inactive
- AC50 [12]: 82.1 µM (active)
- outcome [13]: inactive
- outcome [14]: inactive
- outcome [15]: inactive
- outcome [16]: inactive
- outcome [17]: inactive
- outcome [18]: inactive
- outcome [19]: inactive

Compound: CCCCCCOC(=O)C(C)CC (stereo unspecified)
- outcome [1]: inactive
- outcome [2]: inactive
- outcome [3]: inactive
- outcome [20]: inactive
- outcome [5]: inactive
- outcome [6]: inactive
- outcome [7]: inactive
- outcome [8]: inactive
- outcome [9]: inactive
- outcome [10]: inactive
- outcome [11]: inactive
- outcome [12]: inactive
- outcome [13]: inactive
- outcome [14]: inactive
- outcome [16]: inactive
- outcome [17]: inactive
- outcome [18]: inactive
- outcome [19]: inactive

Compound: O=C(O)CC(C(=O)O)C(CC(=O)O)C(=O)O (stereo unspecified)
- outcome [1]: inactive
- outcome [2]: inactive
- outcome [3]: inactive
- outcome [4]: inactive
- outcome [5]: inactive
- outcome [7]: inactive
- outcome [8]: inactive
- outcome [9]: inactive
- outcome [10]: inactive
- outcome [11]: inactive
- outcome [12]: inactive
- outcome [13]: inactive
- outcome [14]: inactive
- outcome [16]: inactive
- outcome [17]: inactive
- outcome [18]: inactive
- outcome [19]: inactive

Compound: N[C@H]1C(O)O[C@H](CO)[C@H](O)[C@@H]1O (stereo partly specified)
- outcome [1]: inactive
- outcome [2]: inactive
- outcome [3]: inactive
- outcome [4]: inactive
- outcome [5]: inactive
- outcome [6]: inactive
- outcome [7]: inactive
- outcome [8]: inactive
- outcome [9]: inactive
- outcome [10]: inactive
- outcome [11]: inactive
- outcome [12]: inactive
- outcome [13]: inactive
- AC50 [14]: 39.9 µM (active)
- outcome [15]: inactive
- outcome [16]: inactive
- outcome [17]: inactive
- outcome [18]: inactive
- outcome [19]: inactive

Compound: OC1OCCOC1O (stereo unspecified)
- outcome [1]: inactive
- outcome [2]: inactive
- outcome [3]: inactive
- outcome [4]: inactive
- outcome [5]: inactive
- outcome [6]: inactive
- outcome [7]: inactive
- outcome [8]: inactive
- outcome [9]: inactive
- outcome [10]: inactive
- outcome [11]: inactive
- outcome [12]: inactive
- outcome [13]: inactive
- outcome [14]: inactive
- outcome [15]: inactive
- outcome [16]: inactive
- outcome [17]: inactive
- outcome [18]: inactive
- outcome [19]: inactive
